Assay [1] is described as follows: Human pregnane X receptor (PXR) small molecule agonists, qHTS cell viability counter screen (AID 1346977). Also: % is scaled to controls: 0 for no effect and ±100 for the full control effect; nearly all actives have a fitted effect of over 50% in size. In a few lines:
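HepG2 cells stably carrying the PXR-Luc reporter are cultured with 5% charcoal-stripped FBS and treated with compounds for 24hr. CellTiter-Fluor is added at 23hr and fluorescence is read after 1hr.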
(In general: qHTS replaces the single test concentration by a dilution series.)

Assay [2] in a line: Caspase-3/7 induction in HepG2 cells by small molecules, qHTS assay (AID 1346978). Also: % is scaled to controls: 0 for no effect and ±100 for the full control effect; nearly all actives have a fitted effect of over 15% in size. In a few lines: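 Caspase-3/7 induction was measured by Caspase-Glo 3/7 luminescence (30 min, room temperature) after a 17 hr compound exposure of wild-type HepG2 cells seeded at 2,000 per well and pre-incubated 5 hr.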
A short description of assay [3]: Caspase-3/7 induction in CHO-K1 cells by small molecules, qHTS assay (AID 1346980). Also: % is scaled to controls: 0 for no effect and ±100 for the full control effect; nearly all actives have a fitted effect of over 15% in size. In a few lines: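 Luminescent Caspase-Glo 3/7 read (30min, room temperature) quantified apoptosis induction. Cells were wild-type CHO-K1, treated with compound for 17hr at 37 C and 5% CO2.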
A short description of assay [4]: Caspase-3/7 induction in HepG2 cells by small molecules, qHTS cell viability counter screen (AID 1346981). Also: nearly all actives have a fitted effect of over 30% in size. Also: potency is read from the fitted curve at half-maximal effect. In a few lines: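 Fluorescence read-out of live-cell protease activity (CellTiter-Fluor) after 1 hr with reagent. This was measured in the same wells as the caspase-3/7 luminescence, on HepG2 cells exposed to DMSO-dissolved compounds for 16 hr at 37 C.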
Assay [5] deals with Nuclear receptor subfamily 1 group I member 2 (Homo sapiens) (UniProt O75469). Kind of assay: Human pregnane X receptor (PXR) small molecule agonists, qHTS assay (AID 1346982). Also: nearly all actives have a fitted effect of over 35% in size. Also: potency is read from the fitted curve at half-maximal effect. As to activation: % is scaled to controls: 0 for no effect and ±100 for the full control effect. In a few lines: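 HepG2 PXR-Luc reporter line, 5% charcoal-stripped FBS; 5 hr pre-incubation, compound (DMSO) 24 hr at 37 C/5% CO2; ONE-Glo 30 min RT; luminescence read-out.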
Assay [6] deals with Nuclear receptor subfamily 1 group I member 2 (Rattus norvegicus) (UniProt Q9R1A7). Kind of assay: Rat pregnane X receptor (rPXR) activation by small molecules, qHTS assay (AID 1346983). Also: % is scaled to controls: 0 for no effect and ±100 for the full control effect; nearly all actives have a fitted effect of over 20% in size. Conditions: rPXR luciferase reporter cells, One-Glo luminescence, 24 h; stronger effect = higher value. The procedure, abridged: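 Luminescent readout (One-Glo luciferase, 30 min room temperature) followed 24 hr compound treatment at 37 C of rPXR cells plated 2,000 per well and preincubated 5hr; qHTS format with compounds delivered in DMSO.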

The target in assay [7] is Nuclear receptor subfamily 1 group I member 2 (Homo sapiens) (UniProt O75469). Kind of assay: CYP3A4 induction through human pregnane X receptor (PXR) by small molecules, qHTS assay (AID 1346984). Also: nearly all actives have a fitted effect of over 40% in size. Also: potency is read from the fitted curve at half-maximal effect. As to activation: % is scaled to controls: 0 for no effect and ±100 for the full control effect. The procedure, abridged: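 HepG2-derived DPX-2 line carrying PXR plus a CYP3A4-promoter luciferase reporter; cells plated 5 hr, compound-exposed 24 hr at 37C. CYP3A4 activity probed with 3uM (final) Luciferin-IPA for 3hr, then luciferase read after One-Glo.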

Assay [8] shares this target. Kind of assay: Human pregnane X receptor (PXR) activation by small molecules, qHTS assay (AID 1346985). Also: % is scaled to controls: 0 for no effect and ±100 for the full control effect; nearly all actives have a fitted effect of over 40% in size. In a few lines: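 DPX-2 cells (HepG2 co-transfected with a PXR response element and a CYP3A4-promoter luciferase construct) were seeded at 2,000 per well, rested 5 hr at 37C, then exposed to DMSO-dissolved compounds for 24 hr. Activation was read as luciferase luminescence.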

Assay [9] addresses Acetylcholinesterase (Homo sapiens) (UniProt P22303). In words: Acetylcholinesterase (AChE) small molecule antagonists: colormetric cell-based qHTS assay (AID 1347395; calls by dose curve; also: nearly all actives have a fitted effect of over 30% in size; also: potency is read from the fitted curve at half-maximal effect). In a few lines: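 Quantitative HTS in attached SH-SY5Y cells: 30 min compound exposure, then 90 min with acetylthiocholine and DTNB at 37 C; colour from thiocholine reports AChE activity.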
Assay [10] has the same target. In words: Acetylcholinesterase (AChE) small molecule antagonists: enzyme-based qHTS assay (AID 1347397; calls by dose curve; also: nearly all actives have a fitted effect of over 55% in size; also: potency is read from the fitted curve at half-maximal effect). Conditions: Potency: AChE enzyme activity inhibition. The procedure, abridged:
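Colorimetric DTNB readout of acetylthiocholine hydrolysis, 10 min at room temperature, after 30 min room-temperature exposure of 50 mU/mL recombinant human enzyme to compound; DMSO vehicle control.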

For assay [11] the target is unchanged. Kind of assay: Acetylcholinesterase (AChE) small molecule antagonists: fluorescence cell-based qHTS assay (AID 1347398; calls by dose curve; also: nearly all actives have a fitted effect of over 50% in size; also: potency is read from the fitted curve at half-maximal effect). The settings on record: Potency: AChE activity. In a few lines: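 Cellular AChE activity read as thiocholine from acetylthiocholine hydrolysis, detected by Thiolite Green fluorescence at 490/520 nm after 40 min at room temperature. Compounds were pre-incubated 30 min at 37 C on adherent SH-SY5Y cells.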

The target is the same in assay [12]. Kind of assay: Acetylcholinesterase (AChE) small molecule antagonists: enzyme-based qHTS assay with human liver microsomes (AID 1347399; calls by dose curve; also: % is scaled to controls: 0 for no effect and ±100 for the full control effect; nearly all actives have a fitted effect of over 60% in size). Conditions: Potency: qHTS inhibition. The procedure, abridged: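 Recombinant human AChE (50 mU/mL in the enzyme mix) and human liver microsomes (0.25 mg/mL final) were preincubated with compound and NADPH (0.25 mg/mL final) for 30 min at 37 C. Acetylthiocholine/DTNB was then added; thiocholine was read colorimetrically after 10 min at room temperature.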

The target in assay [13] is Cytochrome P450 2D6 (Homo sapiens) (UniProt P10635). Kind of assay: Cytochrome P450 Family 2 Subfamily D Member 6 (CYP2D6) small molecule antagonists: luciferase reporter qHTS assay (AID 1671196). Also: nearly all actives have a fitted effect of over 50% in size. Also: potency is read from the fitted curve at half-maximal effect. In a few lines:
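Luminogenic proluciferin substrate, CYP2D6 enzyme; 10 min RT preincubation with compound, NADPH regeneration system added, 1 h RT. Stop/detection reagent, 20 min RT, luminescence read (RLU). Signal proportional to CYP activity.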
For orientation: In a reporter assay the amount or activity of a reporter protein is the signal.

Assay [14] concerns the target Cytochrome P450 2C19 (Homo sapiens) (UniProt P33261). Kind of assay: Cytochrome P450 Family 2 Subfamily C Member 19 (CYP2C19) small molecule antagonists: luciferase reporter qHTS assay (AID 1671197). Also: nearly all actives have a fitted effect of over 65% in size. Also: potency is read from the fitted curve at half-maximal effect. The procedure, abridged:
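P450-Glo CYP2C19 system: enzyme-substrate mix with compound 10 min at room temperature, then NADPH regeneration solution, 1 h at 37C. Proluciferin-to-luciferin conversion detected by luminescence after 20 min with detection reagent; ketoconazole as positive control.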

Assay [15] addresses Cytochrome P450 2C9 (Homo sapiens) (UniProt P11712). In words: Cytochrome P450 Family 2 Subfamily C Member 9 (CYP2C9) small molecule antagonists: luciferase reporter qHTS assay (AID 1671198). Also: nearly all actives have a fitted effect of over 50% in size. Also: potency is read from the fitted curve at half-maximal effect. The procedure, abridged: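 Enzyme-substrate mix preincubated with compound 10 min at room temperature; reaction started with NADPH regeneration solution, 1 h 37C. Luminescent luciferin product read after 20 min detection reagent.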

Assay [16] has as its target Cytochrome P450 1A2 (Homo sapiens) (UniProt P05177). Kind of assay: Cytochrome P450 Family 1 Subfamily A Member 2 (CYP1A2) small molecule antagonists: luciferase reporter qHTS assay (AID 1671199). Also: nearly all actives have a fitted effect of over 50% in size. Also: potency is read from the fitted curve at half-maximal effect. The procedure, abridged:
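Luminescence readout (relative luminescence units) after luciferin detection reagent, 20 min RT. Preceded by 1 h room-temperature CYP1A2 reaction with NADPH regeneration solution following 10 min compound preincubation with enzyme and proluciferin substrate. Furafylline positive control.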

For assay [17], the target named is Voltage-gated inwardly rectifying potassium channel KCNH2 (Homo sapiens) (UniProt Q12809). Kind of assay: Human Ether-a-go-go-Related Gene (hERG) channel small molecule antagonists: fluorescence cell-based qHTS assay (AID 1671200). Also: nearly all actives have a fitted effect of over 50% in size. Also: potency is read from the fitted curve at half-maximal effect. The procedure, abridged: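 First, 1000 cells per well are seeded and cultured overnight at 37 C. Next, FluxOR II dye is loaded for 1 h at room temperature, protected from light. After 10 more minutes, stimulus is added and fluorescence is read.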
(In general: The hERG channel carries a current that helps repolarise heart muscle cells.)

The target of assay [18] is Cytochrome P450 3A4 (Homo sapiens) (UniProt P08684). In words: Cytochrome P450 Family 3 Subfamily A Member 4 (CYP3A4) small molecule antagonists: luciferase reporter qHTS assay (AID 1671201). Also: nearly all actives have a fitted effect of over 50% in size. Also: potency is read from the fitted curve at half-maximal effect. In a few lines:
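Enzyme and proluciferin substrate are mixed with test chemicals for 10 min, then NADPH regeneration system drives turnover for 1 h at room temperature. A detection reagent halts the reaction; luminescence after 20 min gives relative activity.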

A short description of assay [19]: Caspase-3/7 induction in CHO-K1 cells by small molecules, qHTS cell viability counter screen (AID 1346979). Also: potency is read from the fitted curve at half-maximal effect; nearly all actives have a fitted effect of over 35% in size. In a few lines:
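Seeding: 1,500 CHO-K1 cells/well. Rest: 5hr, 37C. Treatment: compounds in DMSO, 16hr. Read: CellTiter-Fluor, 1hr, fluorescence.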

The record followed here is PubChem BioAssay (Tox21).

Molecules are shown by their SMILES. Values joined by “and” are separate entries in the source; they are usually repeats but may differ in a detail not shown here. Equal values may be shown once. Results filed as inconclusive are left out. A structure can be active in one record and inactive in another. Active and inactive are the calls of the source. Unless noted, calls follow the shape of the dose curve; as a rule, active = well fitted curve in the direction sought with a large enough effect in the repeat runs; inconclusive = weak or mixed curves; inactive = no such curve, though single readings can be large; an effect the other way counts as inactive or inconclusive.

Chain of Cytochrome P450 3A4 (Homo sapiens) (P08684 whole entry, looked up): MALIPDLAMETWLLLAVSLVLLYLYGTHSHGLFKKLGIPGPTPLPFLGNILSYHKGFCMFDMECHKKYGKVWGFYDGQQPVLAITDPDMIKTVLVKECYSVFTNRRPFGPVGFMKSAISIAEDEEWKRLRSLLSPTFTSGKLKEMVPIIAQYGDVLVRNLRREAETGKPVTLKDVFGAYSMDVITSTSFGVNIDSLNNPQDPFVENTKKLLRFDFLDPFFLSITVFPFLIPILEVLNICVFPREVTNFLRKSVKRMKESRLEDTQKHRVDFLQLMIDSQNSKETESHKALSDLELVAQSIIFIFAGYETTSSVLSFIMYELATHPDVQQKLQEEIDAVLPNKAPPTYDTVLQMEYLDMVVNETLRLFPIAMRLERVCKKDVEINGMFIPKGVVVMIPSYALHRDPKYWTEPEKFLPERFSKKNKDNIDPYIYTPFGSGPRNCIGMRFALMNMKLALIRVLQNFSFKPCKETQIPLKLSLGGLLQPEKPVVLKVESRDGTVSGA
Chain of Cytochrome P450 1A2 (Homo sapiens) (P05177 whole entry, looked up): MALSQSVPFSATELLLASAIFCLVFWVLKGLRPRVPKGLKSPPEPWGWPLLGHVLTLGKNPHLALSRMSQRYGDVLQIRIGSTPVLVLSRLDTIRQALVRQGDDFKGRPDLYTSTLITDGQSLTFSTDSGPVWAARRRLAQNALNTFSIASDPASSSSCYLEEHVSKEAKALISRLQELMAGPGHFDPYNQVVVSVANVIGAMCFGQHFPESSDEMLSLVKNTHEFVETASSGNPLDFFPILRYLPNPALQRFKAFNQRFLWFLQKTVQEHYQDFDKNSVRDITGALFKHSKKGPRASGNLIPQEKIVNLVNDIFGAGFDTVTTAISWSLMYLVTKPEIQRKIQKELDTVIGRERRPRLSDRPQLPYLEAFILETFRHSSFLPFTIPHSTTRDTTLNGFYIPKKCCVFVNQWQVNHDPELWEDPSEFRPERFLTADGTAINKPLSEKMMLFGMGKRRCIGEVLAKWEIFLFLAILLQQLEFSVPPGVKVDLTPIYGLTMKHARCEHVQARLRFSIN
Chain of Nuclear receptor subfamily 1 group I member 2 (Homo sapiens) (O75469 whole entry, looked up): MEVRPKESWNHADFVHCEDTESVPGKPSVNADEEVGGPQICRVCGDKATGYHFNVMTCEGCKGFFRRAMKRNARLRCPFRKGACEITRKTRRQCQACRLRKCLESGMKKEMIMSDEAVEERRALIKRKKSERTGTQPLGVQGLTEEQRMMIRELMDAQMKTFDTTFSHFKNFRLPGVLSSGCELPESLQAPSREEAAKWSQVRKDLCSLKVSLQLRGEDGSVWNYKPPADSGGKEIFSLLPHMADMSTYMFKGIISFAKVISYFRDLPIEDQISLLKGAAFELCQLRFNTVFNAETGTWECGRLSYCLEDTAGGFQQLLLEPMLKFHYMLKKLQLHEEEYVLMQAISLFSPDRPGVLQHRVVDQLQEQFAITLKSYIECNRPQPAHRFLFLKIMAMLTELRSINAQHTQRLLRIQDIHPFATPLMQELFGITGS
Chain of Cytochrome P450 2C19 (Homo sapiens) (P33261 whole entry, looked up): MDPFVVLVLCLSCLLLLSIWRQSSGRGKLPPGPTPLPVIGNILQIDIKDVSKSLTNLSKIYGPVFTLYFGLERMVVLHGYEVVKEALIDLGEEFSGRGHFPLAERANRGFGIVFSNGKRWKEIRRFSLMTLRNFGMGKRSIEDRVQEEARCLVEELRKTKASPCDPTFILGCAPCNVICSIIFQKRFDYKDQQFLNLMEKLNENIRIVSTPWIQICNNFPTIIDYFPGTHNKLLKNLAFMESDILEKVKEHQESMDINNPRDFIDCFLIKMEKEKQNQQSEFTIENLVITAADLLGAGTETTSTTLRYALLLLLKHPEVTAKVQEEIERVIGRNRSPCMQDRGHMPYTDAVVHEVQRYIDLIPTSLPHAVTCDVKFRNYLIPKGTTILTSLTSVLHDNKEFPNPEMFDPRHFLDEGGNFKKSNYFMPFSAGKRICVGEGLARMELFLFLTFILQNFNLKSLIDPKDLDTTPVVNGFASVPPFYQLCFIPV
Chain of Cytochrome P450 2D6 (Homo sapiens) (P10635 whole entry, looked up): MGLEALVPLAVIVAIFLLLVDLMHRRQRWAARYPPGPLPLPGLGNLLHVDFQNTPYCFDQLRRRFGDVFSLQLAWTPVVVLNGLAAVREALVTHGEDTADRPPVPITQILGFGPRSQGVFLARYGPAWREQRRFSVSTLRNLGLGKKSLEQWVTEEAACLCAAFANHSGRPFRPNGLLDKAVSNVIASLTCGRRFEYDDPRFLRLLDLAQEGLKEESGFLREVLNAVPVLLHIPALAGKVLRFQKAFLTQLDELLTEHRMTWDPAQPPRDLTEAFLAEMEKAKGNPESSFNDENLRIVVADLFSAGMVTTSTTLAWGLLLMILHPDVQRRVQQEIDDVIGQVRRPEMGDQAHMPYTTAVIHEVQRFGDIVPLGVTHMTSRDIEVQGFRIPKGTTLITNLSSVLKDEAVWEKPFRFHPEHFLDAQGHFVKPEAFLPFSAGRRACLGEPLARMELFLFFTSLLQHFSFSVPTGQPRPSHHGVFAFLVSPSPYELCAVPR
Chain of Cytochrome P450 2C9 (Homo sapiens) (P11712 whole entry, looked up): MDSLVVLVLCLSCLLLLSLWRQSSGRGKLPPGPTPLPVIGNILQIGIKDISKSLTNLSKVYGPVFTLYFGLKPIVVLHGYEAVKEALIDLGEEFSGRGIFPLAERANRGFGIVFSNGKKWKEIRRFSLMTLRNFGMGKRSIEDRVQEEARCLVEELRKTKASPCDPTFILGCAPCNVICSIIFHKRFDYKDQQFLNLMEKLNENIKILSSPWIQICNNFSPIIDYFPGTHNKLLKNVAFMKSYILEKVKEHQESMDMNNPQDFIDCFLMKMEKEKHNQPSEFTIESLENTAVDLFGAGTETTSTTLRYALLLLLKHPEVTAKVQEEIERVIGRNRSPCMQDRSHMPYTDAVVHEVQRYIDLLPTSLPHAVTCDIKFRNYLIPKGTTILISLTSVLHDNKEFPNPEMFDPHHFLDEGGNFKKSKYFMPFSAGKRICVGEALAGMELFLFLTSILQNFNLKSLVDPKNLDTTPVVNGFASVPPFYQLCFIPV
Chain of Acetylcholinesterase (Homo sapiens) (P22303 whole entry, looked up): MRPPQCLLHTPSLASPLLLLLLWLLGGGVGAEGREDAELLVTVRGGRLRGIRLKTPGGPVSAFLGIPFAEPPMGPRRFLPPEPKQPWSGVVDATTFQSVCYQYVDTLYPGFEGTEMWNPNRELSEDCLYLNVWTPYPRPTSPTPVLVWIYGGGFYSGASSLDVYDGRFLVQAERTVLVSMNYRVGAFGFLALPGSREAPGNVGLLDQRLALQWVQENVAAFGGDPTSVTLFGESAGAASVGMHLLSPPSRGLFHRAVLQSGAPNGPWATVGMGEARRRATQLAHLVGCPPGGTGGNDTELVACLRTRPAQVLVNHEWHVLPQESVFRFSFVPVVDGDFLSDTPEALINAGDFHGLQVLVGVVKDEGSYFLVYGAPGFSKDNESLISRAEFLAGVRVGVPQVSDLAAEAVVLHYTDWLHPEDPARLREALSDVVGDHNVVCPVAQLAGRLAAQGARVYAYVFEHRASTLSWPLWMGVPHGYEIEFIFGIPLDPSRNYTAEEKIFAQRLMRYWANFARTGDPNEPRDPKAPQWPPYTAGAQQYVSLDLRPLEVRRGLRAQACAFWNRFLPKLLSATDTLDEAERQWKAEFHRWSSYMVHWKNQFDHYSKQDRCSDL
Chain of Voltage-gated inwardly rectifying potassium channel KCNH2 (Homo sapiens) (Q12809 whole entry, looked up): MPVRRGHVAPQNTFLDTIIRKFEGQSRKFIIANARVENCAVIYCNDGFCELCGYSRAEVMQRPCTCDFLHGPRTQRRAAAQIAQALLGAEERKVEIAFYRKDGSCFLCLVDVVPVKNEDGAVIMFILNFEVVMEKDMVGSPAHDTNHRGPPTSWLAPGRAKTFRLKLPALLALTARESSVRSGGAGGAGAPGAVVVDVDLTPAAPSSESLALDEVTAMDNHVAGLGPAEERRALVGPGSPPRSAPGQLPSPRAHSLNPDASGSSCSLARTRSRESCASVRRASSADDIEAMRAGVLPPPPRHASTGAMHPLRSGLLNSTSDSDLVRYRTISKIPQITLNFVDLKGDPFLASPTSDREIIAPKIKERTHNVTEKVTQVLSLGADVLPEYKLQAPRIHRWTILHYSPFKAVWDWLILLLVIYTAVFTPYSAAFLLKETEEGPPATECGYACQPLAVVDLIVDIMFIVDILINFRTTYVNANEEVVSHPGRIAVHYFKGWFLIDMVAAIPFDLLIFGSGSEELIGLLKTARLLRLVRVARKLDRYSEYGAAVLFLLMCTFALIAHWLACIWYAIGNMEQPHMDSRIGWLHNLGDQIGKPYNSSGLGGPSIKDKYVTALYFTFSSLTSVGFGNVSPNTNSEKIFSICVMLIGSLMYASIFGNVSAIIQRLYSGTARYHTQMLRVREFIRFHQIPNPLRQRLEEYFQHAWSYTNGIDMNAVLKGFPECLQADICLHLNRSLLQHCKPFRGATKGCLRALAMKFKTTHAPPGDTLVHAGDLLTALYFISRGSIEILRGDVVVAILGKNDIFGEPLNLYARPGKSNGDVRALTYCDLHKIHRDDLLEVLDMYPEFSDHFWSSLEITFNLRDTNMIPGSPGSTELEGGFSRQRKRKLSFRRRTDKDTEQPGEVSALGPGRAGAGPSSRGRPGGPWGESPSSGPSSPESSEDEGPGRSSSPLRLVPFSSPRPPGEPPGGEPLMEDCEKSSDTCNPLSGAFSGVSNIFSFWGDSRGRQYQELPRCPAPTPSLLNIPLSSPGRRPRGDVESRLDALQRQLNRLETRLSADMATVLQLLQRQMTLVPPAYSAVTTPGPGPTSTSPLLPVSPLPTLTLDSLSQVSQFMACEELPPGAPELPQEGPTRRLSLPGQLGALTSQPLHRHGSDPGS

As to `COP(=S)(OC)Oc1ccc(Sc2ccc(OP(=S)(OC)OC)cc2)cc1`, the Potency entry in [1], in assay [2], in [3], in assay [4], in assay [7] and in assay [9] was “inactive” each time. In addition, the Potency entry in [10], in [11], in assay [12], in assay [16] and in assay [17] was “inactive” each time. Besides, the Potency was 24.3 µM (active) and inactive in assay [5]; 63.3 µM (active) and inactive in [13]; 3.17 µM (active) and 4.9 µM (active) in assay [14]; 5.64 µM (active) and 11 µM (active) in [15]. In addition, the max activation in [6] is 1.76% (inactive). Also, the call in [8] was inactive.

With `Clc1cccc(C(Cl)(Cl)Cl)n1`, the Potency entry in assay [1], in assay [2], in [3], in assay [4], in assay [5] and in [9] was “inactive” in each case. Further, the Potency entry in assay [10], in assay [11], in assay [12], in [13], in assay [14] and in [15] was “inactive” in each case. Besides, the Potency entry in assay [17] and in assay [18] was “inactive” throughout. In assay [16], the Potency was 11.2 µM (active).

Take `CNC(=S)S`: the Potency result in assay [1], in [2], in [3], in [4], in assay [5] and in assay [9] was “inactive” in each case. The Potency result in assay [10], in [11], in assay [12], in [13], in assay [16] and in assay [17] was “inactive” each time. In assay [18], the Potency entry was “inactive”. Moreover, the Potency in assay [14] is 38.9 µM (active); in assay [15] it was 61.7 µM (active).

In the case of `CC(C)Nc1nc(Cl)nc(NC(C)C)n1`, the Potency entry in assay [1], in assay [2], in assay [3], in assay [4], in assay [12] and in [13] was “inactive” throughout. The Potency entry in assay [15], in assay [17] and in [18] was “inactive” throughout. Further, the Potency is 54.4 µM (active) and 24.3 µM (active) in assay [5]; “inactive and 31.7 µM (active)” in [9]; “inactive and 71 µM (active)” in assay [10]; “inactive and 31.7 µM (active)” in assay [11]; “inactive and 35.6 µM (active)” in assay [14]; 10 µM (active) and 20 µM (active) in assay [16].

For `NC(=O)CN1CCCC1=O`, the Potency entry in assay [1], in assay [2], in assay [3], in assay [4], in assay [9] and in [10] was “inactive” throughout. The Potency entry in [11], in assay [12], in assay [13], in assay [14], in assay [15] and in assay [16] was “inactive” throughout. In addition, the Potency entry in assay [17] is “inactive”. Moreover, the max activation in assay [6] is -4.89% (inactive).

In the case of `CC(C)Nc1ccc(Nc2ccccc2)cc1`, the Potency result in [2], in assay [3], in [9], in assay [10] and in assay [12] was “inactive” throughout. Further, the Potency in assay [19] is 24.2 µM (active) and 38.6 µM (active); in assay [4], 38.4 µM (active) and 61.1 µM (active); in [5] it was 4.31 µM (active) and 5.45 µM (active); in assay [7] it was 14.1 µM (active); in [13] it was 8.91 µM (active) and 10 µM (active); in [14], 3.16 µM (active) and 3.99 µM (active). Also, the Potency in assay [15] was 501 nM (active) and 1.12 µM (active); in assay [16], 35.5 µM (active) and 35.6 µM (active); in assay [17], 24.4 µM (active); in assay [18] it was 12.6 µM (active) and 28.3 µM (active).
